From PubChem
Shown is part of a subset that was picked to be rich in hits.
RMI-FANCM inh: disruptors of RMI1/RMI2 association with MM2 peptide – biochemical, fluorescence polarization, human, primary screen; RMI core complex (RMI1/RMI2) binding to FANCM MM2 peptide, human; RMI core complex with F-MM2 peptide; hits give low values; FP signal (polarization) at 33 µM; 70,000 tested, 0.58% active; AID 1159607, 2016; in the data active means FP signal below about 40
An asterisk follows results filed as active; ! = a repeat was not active.

SMILES	RMI-FANCM inh
COc1cccc(S(=O)(=O)N2CCN(C(c3ccccc3)c3ccccc3)CC2)c1	71
O=C1/C(=C/c2cccnc2)SC(=S)N1c1ccccc1F	61
Cc1c(C)c(C)c(CSCC(=O)NNC(=S)NCc2ccco2)c(C)c1C	56
Cc1ccc(C)c(S(=O)(=O)N=C2C=C(SCC(=O)O)C(=O)c3ccccc32)c1	67
O=C(Nc1nc(-c2cc(Cl)sc2Cl)cs1)c1cccs1	61
O=C(Cc1cccs1)NCc1ccc2[nH]c3c(c2c1)CCCC3	-1*
CCCN1CCCc2cc(CCNS(=O)(=O)c3cccc(F)c3)ccc21	17*
O=C1c2cccc3c(Br)ccc(c23)C(=O)N1CCO	-1*
CC1=NN(c2ccccc2)C(=O)C1C(=O)c1cc(C)cc(C)c1 (stereo unspecified)	70
O=C(CSc1nccn(-c2ccc(F)c(F)c2)c1=O)NCc1ccccc1Cl	62
C=C(C)[C@@H]1CC[C@]2(CO)CC[C@]3(C)[C@H](CCC4[C@@]5(C)CC[C@H](O)C(C)(C)C5CC[C@]43C)C12 (stereo partly specified)	51
O=C(Nc1ccccc1)O/N=C\c1ccc(F)c(Cl)c1	44
Cc1nc(-n2nc(-c3ccco3)cc2NC(=O)CSCc2ccccc2)[nH]c(=O)c1C	35*
CCCCCCCCCCCCCCCC[N+](C)(C)C	34*
N#Cc1ccc(Cl)nn1	65
CCCN1CCCc2cc(CCNC(=O)CC(C)(C)C)ccc21	77
O=C(Nc1ccc2c(c1)N(C(=O)C1CCCO1)CC2)c1cc2ccccc2oc1=O (stereo unspecified)	62
CCn1c(=NC(=O)C2CCN(S(=O)(=O)c3ccc(F)cc3)CC2)sc2ccccc21	51
O=C(CN1CCN(Cc2nc(-c3ccco3)cs2)CC1)N1CCCC1	40*
CCCc1ccc(-c2ccc(C#N)cc2)nc1	58
O=C(Cc1ccccc1)NNC(=O)c1cccn(Cc2ccc(Cl)c(Cl)c2)c1=O	63
COC(=O)c1sccc1N/C=C(\C#N)C(=O)c1ccco1	59
c1c2c(cc3sc(N4CCN(c5nc6cc7c(cc6s5)OCCO7)CC4)nc13)OCCO2	63
O=C(/C=C\c1ccco1)/C=C/c1ccc(-c2ccc(Br)cc2)o1	8*
NC(=O)C1Cc2ccccc2N1C(=O)CCCN1C(=O)c2ccccc2C1=O (stereo unspecified)	51
SMILES	RMI-FANCM inh
O=C(Nc1csc(-c2ccc(Oc3ccc(-c4nc(NC(=O)c5ccc(S(=O)(=O)N6CCOCC6)cc5)cs4)cc3)cc2)n1)c1ccc(S(=O)(=O)N2CCOCC2)cc1	9*
O=[N+]([O-])c1ccc(SC2=NCCN2)c(Cl)c1	53
COCCn1c(SCc2ccccc2Cl)nc2cc(C(=O)NC(C)C)ccc2c1=O	64
C=CCn1c(CSc2nc3ccccc3s2)nnc1SCC(=O)Nc1ccccc1C(=O)O	56
O=c1oc2cc(S(=O)(=O)N3CCN(c4ccccn4)CC3)ccc2c2ccc(S(=O)(=O)N3CCN(c4ccccn4)CC3)cc12	62
COC(=O)c1ccc(NC(=O)Cc2c(C)nc(SCc3ccccc3F)[nH]c2=O)cc1	62
O=C1NC(=S)/C(=C/c2ccc(-c3ccccc3[N+](=O)[O-])o2)S1	9*
CSc1ccccc1C(=O)Nc1cc(C)nn1-c1nc(-c2cccs2)cs1	72
CCc1ccc(-c2cc3c(SCC(=O)Nc4c(C)cc(C)cc4C)nccn3n2)cc1	70
COCCNC(=O)Cc1cn(Cc2ccc(F)cc2)c2ccccc12	65
O=C1c2cccc3cc([N+](=O)[O-])cc(c23)C(=O)N1CCCN1CCOCC1	17*
CC1=C(C)CC2C(=O)N(c3ccc(O)cc3)C(=O)C2C1 (stereo unspecified)	59
O=C(CN1CCN(Cc2nc(-c3ccco3)cs2)CC1)N1CCOCC1	42
Cc1cc(C)c(S(=O)(=O)N2CCCC2CNC(=O)C(=O)NCc2cccs2)c(C)c1 (stereo unspecified)	76
N#C/C(=C\c1ccc(O)cc1)C(=O)Nc1ccc(Cl)cc1	86
CCN1CCC[C@H]1CNC(=O)c1c(OC)ccc(I)c1O	54
COCCN1CCC(CNC(=O)c2ccc3ccccc3c2)CC1	74
CCOC(=O)c1sc(NC(=O)c2cc(=O)c3ccccc3o2)cc1C	62
O=C(Nc1nc(-c2cc([N+](=O)[O-])cs2)cs1)c1ccno1	59
CC(=O)Nc1ccc(C)cc1C	48
O=c1nc2s/c(=C/c3ccccn3)c(=O)n2nc1-c1ccccc1	21*
COc1ccc(-c2cc3nc(C)cc(C)n3n2)cc1OC	64
CSc1ccccc1C(=O)N1CCN(c2ncnc3c2nnn3-c2ccccc2)CC1	53
CC(=C\c1ccccc1)/C=C1/SC(=Nc2ccc(F)cc2)NC1=O	58
CCCCCCC(=O)N=Nc1c(O)[nH]c2c(Br)cc(Br)cc12	63
SMILES	RMI-FANCM inh
Cc1ccc(-c2ccc(N3CCN(S(=O)(=O)c4ccccc4Cl)CC3)nn2)c(C)c1	80
O=C1NC2(CCN(Cc3ccccc3)CC2)Oc2ccccc21	53
CCCN1CCCc2cc(CCNS(=O)(=O)CC(C)C)ccc21	88
CCOC(=O)c1ccc(NC(=O)CCc2c(C)[nH]c(=O)[nH]c2=O)cc1	64
CC(=O)[C@]1(O)Cc2c(O)c3c(c(O)c2[C@@H](O[C@H]2C[C@H](N)[C@H](O)[C@H](C)O2)C1)C(=O)c1ccccc1C3=O	-37
Oc1c(Br)cc(Br)cc1C=Nc1ccccc1F	-4*
Cc1ccc(-c2nn(-c3ccccc3)cc2/C=C2\SC(=S)NC2=O)cc1F	74
CCOC(=O)COc1ccc(-c2cc(-c3ccccc3)c3cc(Cl)ccc3n2)cc1	64
CCc1ccc(NCc2cc3cc4c(cc3n(CC(=O)NCc3ccccc3)c2=O)OCCO4)cc1	32
O=C(Nc1c2c(nn1-c1ccc(Oc3ccccc3)cc1)CSC2)c1ccc(C(=O)c2ccccc2)cc1	50
NNC(=O)Cn1nnc(-c2cccc([N+](=O)[O-])c2)n1	65
O=c1[nH]nc(-c2cccs2)c2sc(N3CCCCC3)nc12	89
CCOC(=O)CNC(c1ccccc1)c1cc(Br)ccc1NC(=O)c1ccccc1 (stereo unspecified)	62
Cc1ccc(CNC(=O)CC2Nc3ccccc3NC2=O)cc1 (stereo unspecified)	66
Cc1ccc(C)c(-c2nnc(NC(=O)c3ccc(S(=O)(=O)N4CCc5ccccc54)cc3)o2)c1	18*
COc1ccc(-c2cc(-c3ccc(C)c(C)c3)nc3sc(C(=O)Nc4nsc(-c5ccc(Cl)cc5)n4)c(N)c23)cc1	78
Cc1c(O)ccc2c(CN3CCCCC3)cc(=O)oc12	18*
CC(/C=C1\SC(=S)N(CC(=O)Nc2ccc(C(=O)O)c(O)c2)C1=O)=C\c1ccccc1	19*
Oc1ccccc1/C=N\NC(=S)NC1CC2C=CC1C2 (stereo unspecified)	53
O=[N+]([O-])c1cccc(-c2nnc(C3c4ccccc4Oc4ccccc43)o2)c1	51
Cc1ccc(S(=O)(=O)CC(=O)Nc2sc3c(c2C(N)=O)CCN(C(C)C)C3)cc1	57
N/C(=N\OC(=O)Nc1cccc(C(F)(F)F)c1)c1ccno1	57
CCN(CC)CCN(C(=O)c1ccc(S(=O)(=O)N(CC)c2ccccc2)cc1)c1nc2ccc(C)cc2s1	101
O=C(Nc1ccccc1)Nc1ccc(Br)c(C(F)(F)F)c1	52
CC(/C=C1\SC(=S)N(CC(=O)N2c3ccccc3Sc3ccccc32)C1=O)=C\c1ccccc1	61
O=C(O)c1cc(O)ccc1O	62
O=C(NCC(c1ccc(F)cc1)N1CCOCC1)C(=O)Nc1ccncc1 (stereo unspecified)	52
O=C(NC(=S)N1CCN(c2ccc(F)cc2)CC1)c1ccccc1	59
COc1ccc(OC)c(NC(=O)c2snnc2C)c1	57
COc1ccccc1OCC(O)CNC(C)(C)C (stereo unspecified)	71
